Experimental findings from PubChem BioAssay (NCI) are described below.

Holding throughout (experiment): NCI-60 one-dose screen, 48 h (100 = growth as untreated, 0 = no growth, -100 = all killed)
One experiment deals with SK-MEL-2 melanoma. The conditions noted are these: 10 µM unless noted.
The subject of the next experiment is EKVX NSCLC. The following applies: 10 µM unless noted.
A further experiment deals with SN12C renal. The following applies: 10 µM unless noted.
The subject of a further experiment is UO-31 renal. The following applies: 10 µM unless noted.
The next experiment concerns TK-10 renal. The following applies: 10 µM unless noted.
Another experiment deals with ACHN renal. The following applies: 10 µM unless noted.
In another experiment the test system is CAKI-1 renal. The following applies: 10 µM.
The test system of a further experiment is CCRF-CEM leukemia. The conditions noted are these: 10 µM unless noted.
In a further experiment the test system is MOLT-4 leukemia. The conditions noted are these: 10 µM unless noted.
Another experiment relates to SR leukemia. The following applies: 10 µM unless noted.
A further experiment concerns RPMI-8226 leukemia. The following applies: 10 µM unless noted.
Another experiment has as its system OVCAR-8 ovarian. The conditions noted are these: 10 µM unless noted.
A further experiment relates to OVCAR-5 ovarian. The following applies: 10 µM unless noted.
Another experiment has as its system OVCAR-4 ovarian. The following applies: 10 µM unless noted.
In a further experiment the test system is SK-OV-3 ovarian. The conditions noted are these: 10 µM unless noted.
A further experiment deals with IGROV1 ovarian. The conditions noted are these: 10 µM unless noted.
In a further experiment the test system is OVCAR-3 ovarian. The conditions noted are these: 10 µM unless noted.
Another experiment deals with HS 578T breast. The following applies: 10 µM unless noted.
The next experiment concerns NCI/ADR-RES ovarian. The conditions noted are these: 10 µM unless noted.

Molecules are shown by their SMILES. About 83,000 compounds went through this panel and 20% of them were active in at least one assay; those are over-represented in the sample as a whole.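 96-well plates, one dose, 48 hours. Percent growth reported; active if below 10.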 Values without a mark were called inactive. Calls of active or inactive are those of the source.

`CCN1C(=O)N(CC)C2SC(N/N=C/C=C/c3ccccc3OC)=NC21` (stereo unspecified): the growth in the experiment with SK-MEL-2 melanoma is 51.5%; in the experiment on EKVX NSCLC it was 46.8%; in the experiment with SN12C renal it was 28.6%; with UO-31 renal, 40.2%; with TK-10 renal, 52.1%; in the experiment with ACHN renal it was 29.9%. Further, the growth with CAKI-1 renal is 46.7%; with CCRF-CEM leukemia, 11.3%; in the experiment on MOLT-4 leukemia it was 16.9%; in the experiment with SR leukemia it was 27.5%; with RPMI-8226 leukemia, 14.3%; in the experiment on OVCAR-8 ovarian, 22.3%. Moreover, the growth is 37.7% with OVCAR-5 ovarian; 68.6% in the experiment on OVCAR-4 ovarian; 52.8% with SK-OV-3 ovarian; 21.4% in the experiment on IGROV1 ovarian; -39.6% (active) in the experiment with OVCAR-3 ovarian; 27.1% with HS 578T breast. In addition, in the experiment with NCI/ADR-RES ovarian, the growth was 11.9%.

For `O=C(COc1ccc(C2SCC(=O)N2c2ccc(F)cc2)cc1)c1ccccc1` (stereo unspecified), the growth with SK-MEL-2 melanoma is 99.8%; in the experiment on EKVX NSCLC it was 86.9%; in the experiment on SN12C renal, 97.1%; in the experiment with UO-31 renal it was 78.6%; with TK-10 renal it was 131%; in the experiment on ACHN renal, 95.6%. Further, the growth in the experiment with CAKI-1 renal was 66%; in the experiment on CCRF-CEM leukemia it was 95.8%; with MOLT-4 leukemia it was 92.5%; with SR leukemia, 65.1%; with RPMI-8226 leukemia it was 87.4%; with OVCAR-8 ovarian, 94.4%. In addition, the growth is 107% in the experiment with OVCAR-5 ovarian; 110% in the experiment on OVCAR-4 ovarian; 112% with SK-OV-3 ovarian; 86.2% with IGROV1 ovarian; 114% in the experiment with OVCAR-3 ovarian; 96.7% in the experiment with HS 578T breast. Besides, the growth in the experiment on NCI/ADR-RES ovarian was 94.2%.

Turning to `COc1cc(C(=O)C[n+]2ccc3ccccc3c2)cc(OC)c1OC`, the growth in the experiment on SK-MEL-2 melanoma is 102%; in the experiment with EKVX NSCLC it was 98.6%; in the experiment with SN12C renal, 90.4%; in the experiment with UO-31 renal, 94.2%; in the experiment on TK-10 renal, 112%; in the experiment with ACHN renal, 106%. The growth in the experiment with CAKI-1 renal is 92.6%; with CCRF-CEM leukemia, 97%; in the experiment on MOLT-4 leukemia, 106%; in the experiment on SR leukemia, 102%; in the experiment on RPMI-8226 leukemia it was 111%; in the experiment on OVCAR-8 ovarian it was 100%. Besides, the growth in the experiment with OVCAR-5 ovarian is 102%; in the experiment with OVCAR-4 ovarian, 104%; in the experiment on SK-OV-3 ovarian it was 97.1%; in the experiment with IGROV1 ovarian it was 95.8%; in the experiment on OVCAR-3 ovarian, 105%; with HS 578T breast it was 94%. Besides, the growth with NCI/ADR-RES ovarian was 101%.

As for `COc1cc(CNC(=O)Cc2ccccc2[N+](=O)[O-])ccc1OCC(=O)NO`, the growth in the experiment with SK-MEL-2 melanoma was 104%; in the experiment on EKVX NSCLC, 100%; in the experiment with SN12C renal, 99.5%; in the experiment with UO-31 renal, 83.1%; in the experiment on TK-10 renal it was 122%; in the experiment with ACHN renal, 103%. The growth was 90.4% in the experiment with CAKI-1 renal; 102% in the experiment on CCRF-CEM leukemia; 107% in the experiment with MOLT-4 leukemia; 97.4% in the experiment with SR leukemia; 118% with RPMI-8226 leukemia; 101% in the experiment on OVCAR-8 ovarian. The growth in the experiment with OVCAR-5 ovarian is 104%; with OVCAR-4 ovarian, 116%; in the experiment with SK-OV-3 ovarian, 107%; with IGROV1 ovarian, 108%; with OVCAR-3 ovarian, 126%; in the experiment with HS 578T breast, 108%. Moreover, the growth in the experiment on NCI/ADR-RES ovarian was 106%.

On to `CC(c1ccccc1)N1C(=O)/C(=C/c2csc(C#N)n2)SC1=S` (stereo unspecified), for which the growth is 96.2% in the experiment on SK-MEL-2 melanoma; 98.5% with EKVX NSCLC; 93.3% with SN12C renal; 64.8% in the experiment on UO-31 renal; 119% in the experiment with TK-10 renal; 87% in the experiment with ACHN renal. In addition, the growth with CAKI-1 renal is 84.9%; in the experiment with CCRF-CEM leukemia it was 10.5%; in the experiment on MOLT-4 leukemia it was 36.5%; in the experiment on SR leukemia, 48.9%; in the experiment with RPMI-8226 leukemia it was 41.8%; with OVCAR-8 ovarian, 93.4%. Further, the growth is 107% in the experiment on OVCAR-5 ovarian; 98.1% in the experiment with OVCAR-4 ovarian; 108% with SK-OV-3 ovarian; 90.9% with IGROV1 ovarian; 55.5% with OVCAR-3 ovarian; 97.5% in the experiment on NCI/ADR-RES ovarian.

As to `C#CCOc1ccc(C(Nc2cc(Cl)ccc2Cl)c2nnnn2C2CCCCC2)cc1` (stereo unspecified), the growth with SK-MEL-2 melanoma was 95%; with EKVX NSCLC, -8.05% (active); with SN12C renal, 91.4%; in the experiment on UO-31 renal, 62.5%; in the experiment with TK-10 renal it was 90.8%; with ACHN renal, 92%. The growth with CAKI-1 renal was 44.4%; with CCRF-CEM leukemia it was 85.8%; with MOLT-4 leukemia, 68.1%; with SR leukemia it was 87.6%; with RPMI-8226 leukemia, 81.1%; in the experiment on OVCAR-8 ovarian it was 91.3%. Moreover, the growth was 93.1% with OVCAR-5 ovarian; 93.3% in the experiment on OVCAR-4 ovarian; 100% in the experiment with SK-OV-3 ovarian; 80.4% in the experiment with IGROV1 ovarian; 95.6% in the experiment on OVCAR-3 ovarian; 87.4% with HS 578T breast. In addition, the growth with NCI/ADR-RES ovarian is 80.2%.

On to `COc1ccc(Cn2cc3c(c2-c2cc(OC)c(OC)c(OC)c2)CCCc2cnoc2-3)cc1`, for which the growth is 54.9% with SK-MEL-2 melanoma; 40.2% in the experiment on EKVX NSCLC; 36.3% in the experiment with SN12C renal; 30.7% in the experiment on UO-31 renal; 67.5% in the experiment on TK-10 renal; 36.3% in the experiment with ACHN renal. In addition, the growth in the experiment on CAKI-1 renal is 19.6%; in the experiment on CCRF-CEM leukemia it was 15.8%; in the experiment with MOLT-4 leukemia, 8.85% (active); in the experiment on SR leukemia it was 13.4%; in the experiment with RPMI-8226 leukemia it was 23.4%; with OVCAR-8 ovarian, 43%. In addition, the growth in the experiment on OVCAR-5 ovarian was 34.9%; in the experiment with OVCAR-4 ovarian it was 62.3%; in the experiment with SK-OV-3 ovarian, 58%; in the experiment with IGROV1 ovarian, 22.1%; in the experiment on OVCAR-3 ovarian it was 4.45% (active); in the experiment on HS 578T breast, 22.1%. In addition, the growth in the experiment with NCI/ADR-RES ovarian is 15.5%.

Turning to `COc1cc(CNC(=O)/C=C/c2ccccc2)ccc1OCC(=O)NO`, the growth in the experiment on SK-MEL-2 melanoma is 99.6%; in the experiment on EKVX NSCLC, 95.2%; in the experiment on SN12C renal, 95.8%; in the experiment with UO-31 renal it was 81.8%; with TK-10 renal, 102%; in the experiment with ACHN renal it was 93.3%. Also, the growth in the experiment with CAKI-1 renal was 91.4%; in the experiment on CCRF-CEM leukemia, 105%; in the experiment with MOLT-4 leukemia, 95.7%; in the experiment on SR leukemia it was 97%; in the experiment with RPMI-8226 leukemia, 102%; in the experiment on OVCAR-8 ovarian it was 98.2%. Also, the growth is 102% with OVCAR-5 ovarian; 108% with OVCAR-4 ovarian; 98.9% in the experiment on SK-OV-3 ovarian; 98.1% in the experiment on IGROV1 ovarian; 104% in the experiment with OVCAR-3 ovarian; 109% in the experiment with HS 578T breast. For the same compound, the growth with NCI/ADR-RES ovarian was 96.1%.
